Source: PubChem BioAssay (Sanford-Burnham Center for Chemical Genomics)
Shown are actives, neighbours in structure and some others; about 2.2% of the full set was active somewhere.
CF NFkB inh = inhibitors of cystic fibrosis induced NF-kB. KKLEB NF-kB-GFP reporter, PAF-induced, GFP fluorescence overnight. inhibition, % at 5 µM. actives 0.86% (n = 360,000). AID 588850;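 active means at least 50% inhibition at 5 µM, scaled per plate between neutral and stimulator controls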;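 further: PAF is a Pseudomonas aeruginosa culture filtrate used as stimulus; plate controls were PAF-stimulated DMSO wells for no effect and unstimulated DMSO wells for full effect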
HIF-2a block = HIF-2a inhibition; 786-0 RCC cells HIF-2a reporter, luciferase luminescence, overnight; inhibition, % at 18.8 µM; actives 0.72% (n = 360,000); AID 624352;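 active means inhibition of the luminescence signal of 40% or more relative to plate controls, in a single-dose primary screen at 18.75 µM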
C8 TRAIL sens = caspase-8 TRAIL sensitization; actives 1% (n = 360,000); NB7+C8 cells + TRAIL, ATPlite viability luminescence; AID 624354; inhibition (viability loss, TRAIL sensitization), % at 10 µM;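 active means compounds causing at least 50% loss of cell viability in the single-dose screen, relative to plate controls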
iPSC survival up = increases survival of single human iPS cells; hiPSC single-cell survival, ATPlite luminescence; 100% = ROCK inhibitor wells, 0% = DMSO; survival enhancement, % at 20 µM; actives 0.044% (n = 360,000); AID 602274; in the data active means survival enhancement above about 18%;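 further: cells exposed to compounds for 16 hours before the ATP read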
PPC-1+TRAIL kill = PPC-1 cancer cell killing with TRAIL present; actives 0.41% (n = 220,000); cell killing (% activity), % at 4 µM or 5 µM; PPC-1 cells + TRAIL, ATPLite viability luminescence;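 active means cell killing above 50% in the first pass at 4 µM, then a duplicate retest at 5 µM averaging 50% or more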;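 further: plate controls were cells with TRAIL plus DMSO for no effect and medium-only wells lacking cells for full effect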
KKLEB tox = reduces viability of KKLEB cystic fibrosis airway cells; KKLEB CF airway cells viability, ATPlite luminescence, overnight; stronger effect = lower value; cells stimulated with P. aeruginosa culture filtrate; activity change (cytotoxicity), % at 5 µM; actives 0.36% (n = 360,000);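 active means corrected activity change at or below -50% at 5 µM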
* marks the source's active call; other numbers are inactive results; . = no result shown.

SMILES | CF NFkB inh | HIF-2a block | C8 TRAIL sens | iPSC survival up | PPC-1+TRAIL kill | KKLEB tox
COn1c(SCc2ccc(Cl)cc2)nc2ccccc2c1=O | 8 | -59 | 60* | -1 | 37 | -7
COc1ccc(CCn2c(SCC(=O)Nc3cc(C)on3)nc3ccccc3c2=O)cc1OC | 64* | 5 | 29 | 7 | 5 | -79*
O=C(O)COc1ccc(/C=C/c2nc3ccc([N+](=O)[O-])cc3s2)cc1 | -9 | -72 | 5 | 0 | -14 | 17
C[C@@H]1[C@H]2[C@@H](O[C@@H]3O[C@H](CO)[C@@H](O)[C@H](O)[C@H]3O)OC=C(C(=O)O)[C@H]2C[C@@H]1O | -3 | 8 | -15 | 0 | . | 6
CCC(C)C(NC(=O)CCC(=O)OCC(=O)[C@@]1(O)CCC2[C@@H]3CCC4=CC(=O)C=C[C@]4(C)C3[C@@H](O)C[C@@]21C)C(=O)O (some centres undefined) | 74* | 30 | 0 | 0 | . | 27
Cc1csc(CNc2ncnc3ccc(-c4ccc5c(c4)OCO5)cc23)c1 | 20 | 15 | 9 | -3 | . | 2
CN(C)CCCN(C(=O)c1ccc(S(=O)(=O)N(C)C2CCCCC2)cc1)c1nc2ccc(Br)cc2s1 | 7 | -9 | 58* | 0 | . | -7
CC1CCCCC1NC(=O)CCNS(=O)(=O)c1ccc(Cl)cc1 (centres undefined) | -7 | 5 | -8 | 0 | . | -4
COc1ccc(C(=O)N/C(=C\c2ccco2)C(=O)NCCN2CCOCC2)cc1 | -7 | 0 | -14 | 0 | . | 8
C[C@H]1C[C@H]2[C@@H]3CCC4=CC(=O)C=C[C@]4(C)[C@@]3(Cl)[C@@H](O)C[C@]2(C)[C@@]1(O)C(=O)CO | 64* | 25 | -4 | 5 | 22 | -24
Nc1nc(CCl)nc(Nc2ccccc2)n1 | 0 | -49 | 9 | -2 | 24 | -6
COCCCn1c(C(=O)Nc2ccc3c(c2)OCO3)cc2c(=O)n3cccc(C)c3nc21 | 28 | -14 | 54* | -1 | . | -17
CC(=NNC(=O)Cn1ccc(C(F)(F)F)n1)c1ccc(-n2ccnc2)cc1 | 8 | 8 | 3 | 1 | . | 2
O=c1oc2c(O)cccc2cc1-c1nc2ccccc2[nH]1 | -62 | -213 | 69* | -1 | . | -24
O=C(Nc1ccccn1)c1onc2c1CCCC2 | -7 | 37 | 77* | -3 | 67* | -7
CCc1ccc(/C=C2\SC(=S)N(CCCC(=O)N(CCO)c3ccccc3)C2=O)cc1 | 20 | 65* | 92* | 0 | . | -17
Cc1ccc(S(=O)(=O)N2CCN(C(=O)CC(C)n3nc(C)c(Cl)c3C)CC2)cc1C (centres undefined) | -4 | 7 | -4 | 0 | . | 5
CC1=NN(c2ccccc2)C(=O)/C1=C\C=C\c1ccccc1 | -2 | 87* | -1 | 0 | 8 | 7
COc1cc(F)cc(-c2ccc3c(c2)c(C#Cc2ccsc2)c(-c2cc(OC)cc(OC)c2)n3C)c1 | 24 | 5 | 10 | 2 | . | -10
COc1ccc(C(CNCC(O)COc2c(C)ccc(C)c2C)N(C)C)cc1 (centres undefined) | 1 | 13 | -6 | -1 | . | -17
Cc1ccc(/C=C2/CNC/C(=C/c3ccc(C)cc3)C2=O)cc1 | 80* | 85* | 10 | -2 | . | -63*
CCC1(CC)NC(=O)N(CC(=O)OCC(=O)c2ccccc2OC)C1=O | -9 | 6 | -5 | 0 | . | -9
COc1ccc(CCNc2cc(N3CCN(C(=O)c4ccccc4F)CC3)ccc2[N+](=O)[O-])cc1OC | 6 | -9 | 52* | 4 | 21 | -1
O=C(c1ccc(Cl)cc1)C(CN1CCCC1)c1ccccc1 (centres undefined) | 69* | 37 | 36 | 0 | . | -60*
CC1=NN(c2ccc(C)c(C)c2)C(=O)/C1=C\C=C\c1ccc([N+](=O)[O-])o1 | 38 | -1 | 79* | 0 | 16 | -41
SMILES | CF NFkB inh | HIF-2a block | C8 TRAIL sens | iPSC survival up | PPC-1+TRAIL kill | KKLEB tox
O=C(/C=C/c1cccc([N+](=O)[O-])c1)c1ccco1 | 3 | 7 | -1 | 0 | . | -6
COc1ccc(NC(=O)N2CCCc3ccccc32)cc1 | -3 | -72 | -1 | -1 | 11 | -3
Cc1ccc(/C=C2\C(=O)ON=C2c2ccccc2)o1 | 11 | 6 | -8 | 0 | 11 | -13
COc1cc(C=C2CCCC(=Cc3ccc(OCC4CO4)c(OC)c3)C2=O)ccc1OCC1CO1 (centres undefined) | 86* | 13 | 16 | -4 | . | -45
NNC(=O)c1cccc(COc2ccc(Br)cc2)c1 | -6 | 0 | 23 | -1 | 12 | 0
COc1ccc(CN2C(=O)C(CC(=O)NCCN3CCOCC3)CC(C(=O)N3CCOCC3)=C2C)cc1 (centres undefined) | -7 | 6 | -2 | -3 | . | 4
COCCCN=C1NN=C(c2cc(C)n(-c3ccccc3)c2C)CS1 | 16 | -17 | 0 | 1 | 20 | -11
Cc1nn(CCCC(=O)NCCc2ccccc2)c(C)c1[N+](=O)[O-] | -2 | 7 | 10 | 1 | 29 | -6
Cc1noc(C)c1COc1ccc(C(=O)NCCc2ccc(F)cc2)cc1 | -6 | -49 | 1 | -2 | . | -8
CCn1nc(C(=O)NCCc2ccc(S(N)(=O)=O)cc2)c2ccccc2c1=O | 13 | 21 | 47* | 4 | -2 | 0
O=C(CNC(=O)c1nn(Cc2ccccc2)c(=O)c2ccccc12)Nc1ccc(F)c(F)c1F | 47 | -8 | 15 | 4 | . | -56*
Cc1cc(C(=O)COC(=O)c2ccccc2NCCO)c(C)n1CC1CCCO1 (centres undefined) | 28 | -22 | 42 | 0 | . | 7
CN(C)c1ccc(C(=O)c2ccccc2)cc1 | 0 | -192 | 5 | 1 | 18 | -3
S=c1nc(NCCc2ccccc2Cl)c2ccccc2[nH]1 | 2 | -225 | 14 | 1 | . | -6
Cc1cc(N2CCCCC2)n2ncc(-c3ccccc3)c2n1 | 20 | -87 | 48* | -2 | 37 | -24
CC(=O)c1cccc(NC(=O)COC(=O)Cn2cnc3ccccc32)c1 | 19 | 11 | 3 | 0 | . | -86*
O=C1c2cccc3c([N+](=O)[O-])ccc(c23)C(=O)N1c1nccs1 | -45 | 40 | 53* | -6 | -5 | 12
CN(C)CCCN(C(=O)CCc1ccccc1)c1nc2c(F)cccc2s1 | 27 | 16 | 2 | -1 | 15 | -22
CC(CCc1ccccc1)NC(=O)CNC(=O)N1CC(=O)Nc2ccccc21 (centres undefined) | 6 | 6 | -2 | 0 | . | 6
CCOc1ccc(C(=O)Nc2cc(-c3nc4ccccc4[nH]3)ccc2Cl)cc1[N+](=O)[O-] | 39 | 27 | 11 | -3 | 5 | -53*
CCCCn1c(NS(=O)(=O)c2ccc(C)cc2)c(S(=O)(=O)c2ccccc2)c2nc3ccccc3nc21 | 43 | 6 | 78* | 1 | 10 | -16
Nc1c(-c2ccc(Cl)cc2)cnn1-c1ccccc1 | 5 | -328 | 41 | -1 | . | -7
Clc1ccc2nc(-c3ccc(Br)s3)cn2c1 | -7 | -54 | 59* | -3 | 40 | -45
CCCCn1c(CCl)nc2cc(S(=O)(=O)N3CCOCC3)ccc21 | 45 | 10 | 69* | 0 | . | 14
O=C1C=C(/C=C/c2ccccc2)C[C@@H](c2ccc3c(c2)OCO3)C1 | 22 | -140 | -1 | 1 | . | -17
